# Results published in PubChem BioAssay (NCI).
# The panel holds about 83,000 compounds, 20% with a hit somewhere; the sample as a whole holds those more often.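 Compound tested at a single concentration for 48 hours in 96-well plates; a percent growth value below 10 was scored as active.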 A number with no mark means an inactive call. Active and inactive are the calls of the source.
# System: MDA-MB-468 breast
# Experiment: NCI-60 one-dose screen, 48 h (100 = growth as untreated, 0 = no growth, -100 = all killed)
# Settings: 10 µM unless noted
row,Compound,growth
1,Nc1ncc(-c2cnn(C3CCNCC3)c2)cc1-c1nc2ccccc2o1,-29.1% (active)
2,CO[C@@H](C(=O)N1Cc2[nH]nc(NC(=O)c3ccc(N4CCN(C)CC4)cc3)c2C1)c1ccccc1,50.7%
3,O=C(CN1CCN(c2cc3c(cc2F)c(=O)c(C(=O)O)cn3C2CC2)CC1)Nc1cc(=O)[nH]c(=O)[nH]1,89.7%
4,COc1ccc(C(=O)Nc2ncc(Cc3ccc(Cl)cc3)s2)cc1,24.6%
5,O=C(CCN1CCCC1)Nc1ccc2c(NCCCCc3ccccc3)c3ccccc3nc2c1,-74.7% (active)
6,CCC1=C[C@]2(C3CC(=O)N(c4ccccc4)C3=O)CC(C(C)(C)C)C[C@@H]2[C@@H]2C(=O)N(c3ccccc3)C(=O)[C@H]12 (stereo partly drawn),90.2%
7,COC(=O)N/N=C/c1c[n+]([O-])c2ccccc2[n+]1[O-],110%
8,O=C(N/N=C/c1ccco1)c1[nH]c2ccc(Br)cc2c1-c1ccccc1,14.9%
9,CO/N=C(/C)c1ccc(NC(=O)CSc2nnc(-c3ccncc3)n2-c2ccccc2)cc1,50.8%
10,O=C1NC(=C(Cl)Cl)/C(=N/S(=O)(=O)N2CCCCC2)N1,-38% (active)
11,O=c1[nH]c(-c2cccc(F)c2)cc2cc(F)ccc12,33.2%
12,O=C(Nc1ccc(-n2cc(-c3ccncc3)c(-c3ccc(Cl)c(O)c3)n2)cc1)Nc1ccc(Cl)c(C(F)(F)F)c1,-19.8% (active)
13,CCOC(=O)C(C(C)=O)c1nc2sc3cc(Cl)c(Cl)cc3n2c(=O)c1C#N (stereo not drawn),89.5%
